This assay can be described thus: chemical genetic growth profiling, strain panel (AID 1159580).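 Note: tested at 20 µM; growth read once vehicle control cultures reached saturation at 30 °C; 1 = growth at the plate median or of vehicle wells; lower values mean less growth of the strain.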 Conditions: growth OD.
The mark [1] stands for this setting: S. cerevisiae deletion strains, locus YAL040C, strain CLN3, active compounds read low.
Setting [2] is: S. cerevisiae deletion strains, locus YCL061C, strain MRC1 (second series), active compounds read low.
Where [3] appears, read: S. cerevisiae deletion strains, locus YDR363W, strain ESC2, active compounds read low.
Setting [4] is: S. cerevisiae deletion strains, locus YER002W, strain NOP16, active compounds read low.
Setting [5] is: S. cerevisiae deletion strains, locus YJR075W, strain HOC1, active compounds read low.
Where [6] appears, read: S. cerevisiae deletion strains, locus YMR263W, strain SAP30, active compounds read low.
Where [7] appears, read: S. cerevisiae deletion strains, locus YMR307W, strain GAS1, active compounds read low.
Where [8] appears, read: S. cerevisiae deletion strains, locus YNL128W, strain TEP1, active compounds read low.
[9] abbreviates: S. cerevisiae deletion strains, locus YNL153C, strain GIM3, active compounds read low.
The mark [10] stands for this setting: S. cerevisiae deletion strains, locus YNL175C, strain NOP13, active compounds read low.
Setting [11] is: S. cerevisiae deletion strains, locus YNL197C, strain WHI3, active compounds read low.
The mark [12] stands for this setting: S. cerevisiae deletion strains, locus YNL224C, strain SQS1, active compounds read low.
Where [13] appears, read: S. cerevisiae deletion strains, locus YNL322C, strain KRE1, active compounds read low.
The mark [14] stands for this setting: S. cerevisiae deletion strains, locus YOR083W, strain WHI5 (second series), active compounds read low.
The mark [15] stands for this setting: S. cerevisiae deletion strains, locus YPL055C, strain LGE1, active compounds read low.
Where [16] appears, read: S. cerevisiae deletion strains, locus YPL241C, strain CIN2, active compounds read low.
[17] abbreviates: S. cerevisiae deletion strains, locus YAL013W, strain DEP1, active compounds read low.
Where [18] appears, read: S. cerevisiae deletion strains, locus YDR150W, strain NUM1, active compounds read low.
[19] abbreviates: S. cerevisiae deletion strains, locus YGR078C, strain PAC10, active compounds read low.
Setting [20] is: S. cerevisiae deletion strains, locus YGR229C, strain SMI1, active compounds read low.
The mark [21] stands for this setting: S. cerevisiae deletion strains, locus YHR030C, strain SLT2, active compounds read low.
Where [22] appears, read: S. cerevisiae deletion strains, locus YBR229C, strain ROT2, active compounds read low.
Setting [23] is: S. cerevisiae deletion strains, locus YCL061C, strain MRC1, active compounds read low.
The mark [24] stands for this setting: S. cerevisiae deletion strains, locus YDL101C, strain DUN1, active compounds read low.
Setting [25] is: S. cerevisiae deletion strains, locus YEL061C, strain CIN8, active compounds read low.
Setting [26] is: S. cerevisiae deletion strains, locus YHR087W, strain rtc3, active compounds read low.
The mark [27] stands for this setting: S. cerevisiae deletion strains, locus YJR043C, strain POL32, active compounds read low.
Where [28] appears, read: S. cerevisiae deletion strains, locus YLR039C, strain RIC1, active compounds read low.
The mark [29] stands for this setting: S. cerevisiae deletion strains, locus YLR058C, strain SHM2 (second series), active compounds read low.
The mark [30] stands for this setting: S. cerevisiae deletion strains, locus YLR085C, strain ARP6, active compounds read low.
[31] abbreviates: S. cerevisiae deletion strains, locus YLR262C, strain YPT6, active compounds read low.
Setting [32] is: S. cerevisiae deletion strains, locus YML094W, strain GIM5, active compounds read low.
Where [33] appears, read: S. cerevisiae deletion strains, locus YMR219W, strain ESC1, active compounds read low.
[34] abbreviates: S. cerevisiae deletion strains, locus YNL298W, strain CLA4 (second series), active compounds read low.
Where [35] appears, read: S. cerevisiae deletion strains, locus YNR030W, strain Alg12, active compounds read low.
Setting [36] is: S. cerevisiae deletion strains, locus YPR135W, strain CTF4, active compounds read low.
Setting [37] is: S. cerevisiae strains, strain wild type, active compounds read low.

Out of some 5,500 compounds screened, about 2,000 (36%) were called active. About 18% were inconclusive and are not listed. This is one part of the list. Unmarked numbers belong to inactive results. Cut-off read from the data, not from the text of the source: active = normalized growth mostly below about 0.91 (no sharp cut-off); inconclusive = no clear call, values can overlap the other calls; inactive = mostly above about 0.92.

The values below come from PubChem BioAssay AID1159580 (chemical genetic matrix, 2015).

Turning to `COc1ccc2c3c1O[C@H]1C(=O)CC[C@@]4(O)C(C2)N(CC2CC2)CCC314` (some centres undefined), the normalized growth reads like this: under setting [1], 0.992; under setting [2], 0.999; under setting [3], 1.02; under setting [4], 0.991; under setting [5], 0.995; under setting [6], 1. Further, the normalized growth runs as follows: under setting [7], 0.993; under setting [8], 0.99; under setting [9], 0.995; under setting [10], 1.01; under setting [11], 1.02; under setting [12], 0.992. Moreover, the normalized growth by setting is: under setting [13], 1.01; under setting [14], 0.999; under setting [15], 1; under setting [16], 0.999.

For `CCCN(CCC)[C@@H]1CCc2ccc(O)cc2C1`, the normalized growth was 0.964 under setting [17]; 1.03 under setting [1]; 0.988 under setting [2]; 0.989 under setting [3]; 0.972 under setting [4]; 0.983 under setting [6]. Also, the normalized growth under setting [7] was 1.01; the normalized growth under setting [9] is 0.978; the normalized growth under setting [10] was 0.982; the normalized growth under setting [11] was 0.982; the normalized growth under setting [12] was 1.01; the normalized growth under setting [13] was 0.978. For the same compound, the normalized growth is, setting by setting: under setting [14], 0.996; under setting [15], 0.988.

For the compound `CC[C@@H]1Cc2cc(O)ccc2C2=C1c1ccc(O)cc1C[C@H]2CC`, the normalized growth is 1.01 under setting [17]; 0.852 (active) under setting [1]; 0.995 under setting [2]; 0.996 under setting [18]; 1.02 under setting [3]; 1.02 under setting [4]. Also, the normalized growth is, setting by setting: under setting [19], 0.777 (active); under setting [20], 1.04; under setting [5], 0.991; under setting [10], 0.904 (active); under setting [11], 0.954; under setting [12], 0.643 (active). The normalized growth by setting is: under setting [13], 0.993; under setting [14], 0.507 (active); under setting [15], 1.01.

On to `CCCN(CCC)C1CCc2ccc(O)cc2C1` (centres undefined), for which the normalized growth is 1.03 under setting [17]; 1.1 under setting [1]; 1.01 under setting [2]; 1.01 under setting [3]; 1.01 under setting [4]; 0.993 under setting [19]. Further, the normalized growth by setting is: under setting [5], 1; under setting [7], 1.02; under setting [8], 1.02; under setting [10], 1.01; under setting [11], 1.01; under setting [12], 0.995. The normalized growth under setting [14] is 0.991, the normalized growth under setting [15] was 1.02 and the normalized growth under setting [16] was 1.01.

For the compound `CC(=O)N[C@@H]1[C@@H](O)[C@H](O)[C@@H](CO)O[C@H]1O`, the normalized growth by setting is: under setting [21], 0.993; (S. cerevisiae deletion strains, locus YHR079C, strain IRE1, active compounds read low) 0.975; (S. cerevisiae deletion strains, locus YJL095W, strain BCK1, active compounds read low) 0.995; (S. cerevisiae deletion strains, locus YJR066W, strain TOR1, active compounds read low) 0.917; (S. cerevisiae deletion strains, locus YLR113W, strain HOG1, active compounds read low) 0.993; (S. cerevisiae deletion strains, locus YNL183C, strain NPR1, active compounds read low) 0.898. Besides, the normalized growth is, setting by setting: (S. cerevisiae deletion strains, locus YOR231W, strain MKK1, active compounds read low) 0.99; (S. cerevisiae deletion strains, locus YPL256C, strain CLN2, active compounds read low) 0.967.

Turning to `Cc1ccc(/C(C#N)=C2C=C/C(=N/O)C(Cl)=C\2Cl)cc1`, the normalized growth runs as follows: under setting [17], 0.953; under setting [22], 0.961; under setting [23], 0.965; under setting [24], 0.983; under setting [18], 0.963; under setting [25], 0.959. Further, the normalized growth is, setting by setting: under setting [19], 0.975; under setting [21], 0.631 (active); under setting [26], 1; under setting [27], 1.01; under setting [5], 1; under setting [28], 0.865. The normalized growth under setting [29] was 0.999; the normalized growth under setting [30] is 0.825; the normalized growth under setting [31] is 0.816 (active); the normalized growth under setting [32] is 0.973; the normalized growth under setting [33] is 0.991; the normalized growth under setting [6] is 0.984. For the same compound, the normalized growth is 0.721 under setting [7]; 0.962 under setting [9]; 0.885 under setting [34]; 0.98 under setting [13]; 0.877 (active) under setting [35]; 0.949 under setting [15]. Moreover, the normalized growth reads like this: under setting [16], 0.952; under setting [36], 0.681; under setting [37], 0.929.

On to `Cc1ccc(S(=O)(=O)/C(C#N)=N\O)cc1`, for which the normalized growth reads like this: under setting [17], 0.989; under setting [22], 0.999; under setting [23], 1.01; under setting [24], 1.01; under setting [18], 1.02; under setting [25], 0.985. Further, the normalized growth is 0.997 under setting [19]; 0.988 under setting [20]; 0.948 under setting [21]; 0.979 under setting [26]; 0.987 (S. cerevisiae deletion strains, locus YJL187C, strain SWE1, active compounds read low); 0.977 under setting [27]. Further, the normalized growth was 1.03 under setting [5]; 0.98 under setting [28]; 0.997 under setting [29]; 1.04 under setting [30]; 0.984 under setting [31]; 1.02 under setting [32]. For the same compound, the normalized growth by setting is: under setting [33], 1; under setting [6], 0.932; under setting [7], 1.12; under setting [9], 0.989; under setting [34], 0.977; under setting [13], 0.993. Moreover, the normalized growth reads like this: under setting [35], 0.998; under setting [15], 1.11; under setting [16], 1.02; under setting [36], 0.906; under setting [37], 0.971.
